SMN2 splice enh: qHTS Assay for Enhancers of SMN2 Splice Variant Expression. AID 1458, 2008. HEK293 SMN2-luciferase splicing reporter, luminescence, 30-36 h. Potency, µM (titrated, usually from 46.1 µM), inactives show at the top dose activity change, positive = activation, most hits filed as activators. 210,000 tested, 2.8% active; also: % of control where 0% means no effect; nearly all actives have a fitted effect of over 55% in size
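HEK293 cells carry an SMN2 minigene-luciferase reporter in which exon 7 inclusion puts luciferase in frame. Cells were seeded at 2000 cells/well, attached for 10-12 hours, then exposed to compounds for 30-36 hours at 37C before ONE-Glo luminescence.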
FLuc counter: qHTS profiling assay for firefly luciferase inhibitor/activator using purifed enzyme and Km concentrations of substrates (counterscreen for miR-21 project); purified FLuc, Km substrates, luminescence inhibition; AID 588342, 2011; 360,000 tested, 6.9% active; Potency, µM (highest dose often 57.5 µM), inactives show top-dose activity change, negative = inhibition, usual class: inhibitors; Luciferin 4-monooxygenase (Photinus pyralis), P08659;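 also: plate controls were vehicle for no effect and reference inhibitor for full effect; nearly all actives have a fitted effect of over 55% in size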
Target sequence (P08659 whole entry, looked up): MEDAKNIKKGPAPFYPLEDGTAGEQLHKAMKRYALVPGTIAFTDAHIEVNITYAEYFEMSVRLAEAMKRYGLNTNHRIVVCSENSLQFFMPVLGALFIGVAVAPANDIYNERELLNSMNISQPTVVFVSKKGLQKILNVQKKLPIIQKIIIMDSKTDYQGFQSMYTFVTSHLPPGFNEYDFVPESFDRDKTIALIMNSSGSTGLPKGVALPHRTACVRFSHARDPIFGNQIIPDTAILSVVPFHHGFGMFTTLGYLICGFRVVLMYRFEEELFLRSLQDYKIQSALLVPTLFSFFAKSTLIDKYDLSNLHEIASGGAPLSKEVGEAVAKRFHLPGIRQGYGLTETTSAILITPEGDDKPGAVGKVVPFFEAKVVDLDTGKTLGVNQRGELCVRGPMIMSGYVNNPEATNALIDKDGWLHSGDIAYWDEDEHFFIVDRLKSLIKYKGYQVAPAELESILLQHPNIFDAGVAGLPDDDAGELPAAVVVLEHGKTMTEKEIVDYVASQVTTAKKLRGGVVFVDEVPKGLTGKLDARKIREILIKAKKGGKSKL
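Biochemical qHTS of compounds, final roughly 60 µM downward over six points, against 10 nM purified firefly luciferase using Km concentrations of substrates (10 uM D-luciferin, 10 uM ATP) in Tris acetate pH 7.5 buffer; luminescence output.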
NPC1 promoter act: qHTS Assay for NPC1 Promoter Activators | Huh7 NPC1 promoter luciferase reporter, 24 h | Potency, µM (highest dose often 9.22 µM), without a hit: top-dose activation, usual class: activators | 320,000 tested, 2.4% active; also: % of control where 0% means no effect; nearly all actives have a fitted effect of over 60% in size
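Stably transfected Huh7 (NPC1 promoter→luciferase), 1500 cells/well in Opti-MEM + 10% FBS, 2 h settle, then compound 24 h at 37 °C. Luminescence after 10 min with Amplite reagent.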
Rab9 prom act: qHTS Assay for Rab9 Promoter Activators; Huh7 Rab9 promoter-luciferase reporter, luminescence, 24 h; 320,000 tested, 2.8% active; Potency, µM (titrated, usually from 9.22 µM), inactives show at the top dose activation, negative = inhibition, hits mostly activators; also: % of control where 0% means no effect; nearly all actives have a fitted effect of over 60% in size
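Steps: seed 1500 Huh7 Rab9-luc cells per well, rest 2 h at 37 °C; add compound in DMSO; incubate 24 h; add luciferase reagent, 10 min ambient; read luminescence.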
ELG1 genotox: qHTS screen for small molecules that induce genotoxicity in human embryonic kidney (HEK293T) cells expressing luciferase-tagged ELG1. AID 504466, 2011. HEK293T ELG1-luciferase reporter, luminescence, 16 h. Potency, µM (titrated, usually from 46 µM), inactives show top-dose activity change, positive = activation, most hits filed as activators. 330,000 tested, 1.3% active; also: % of control where 0% means no effect; nearly all actives have a fitted effect of over 60% in size
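Screening used a luciferase reporter fused to human ELG1 in HEK293T cells. Luminescence was read on a CCD plate imager after 16 hr exposure and 30 min ONE-Glo incubation.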
* marks the source's active call; other numbers are inactive results; ? = inconclusive; · = not tested or not shown; [ ] = dose if it differs, or a comment. In the library only some 7.5% were active in any assay of this set; here they are far more common. Calls follow the shape of the dose curve; as a rule, active = well fitted curve in the direction sought with a large enough effect; inconclusive = small, poorly fitted or top-dose-only effect, or another doubt; inactive = no such curve, though single readings can be large; an effect the other way counts as inactive or inconclusive. Potency is read from the fitted curve at half-maximal effect.

SMILES	SMN2 splice enh	FLuc counter	NPC1 promoter act	Rab9 prom act	ELG1 genotox
COc1ccc(O)c(C(=O)CC(=O)c2ccc(F)cc2)c1	2.2µM*	12µM*	0.56µM*	0.71µM*	?
Cc1ccccc1Nc1c(-c2cccnc2)nc2ccc(Br)cn12	-29%	-1%	0%	-6%	-20%
Cc1cc(C(=O)COC(=O)c2cccc(O)c2)c(C)n1C1CC1	·	0.27µM*	?	?	?
COc1ccccc1C(=O)Nc1ccccc1N1CCN(S(C)(=O)=O)CC1	?	2%	-1%	-1%	-10%
CCCOc1ccc(CSc2nc3ccccc3[nH]2)cc1	20%	2.1µM*	25%	?	?
O=c1c2c(nc3cc(-c4cccc(F)c4)[nH]n13)CCC2	8.9µM*	6µM*	1.6µM*	1.1µM*	?
C/C(=N/OCO/N=C(/C)c1ccc(F)cc1)c1ccc(F)cc1	8.9µM*	3%	0%	10%	5%
O=[N+]([O-])c1ccc(-c2cn3c(n2)CCC3)cc1	·	24µM*	?	?	15%
CCN(CC)c1ccc2c(O)cc(=O)oc2c1	7%	12µM*	0%	1%	3%
CCc1ccc(NC(=O)c2ccc3c(c2)nnn3CC)cc1	·	-19%	·	·	·
CC(=O)Nc1nc2ccccc2[nH]1	20%	-1%	-5%	0%	0%
CN(C)c1ccc(-c2nc3ccccc3n2C)cc1	0.63µM*	0.27µM*	0.32µM*	0.22µM*	?
COC(=O)c1ccccc1NC(=O)c1ccc2c(c1)OCCCO2	·	19µM*	?	2µM*	?
COc1cccc(C(=O)O/N=C(\C)c2cnccn2)c1	·	5.4µM*	-6%	-3%	-4%
CCOc1ccc(NC(=S)N(CCOC)C(C)c2ccco2)cc1 (configuration not stated)	·	3%	1%	-4%	-1%
CC(Sc1ncn[nH]1)C(=O)Nc1ccc(Cl)cn1 (configuration not stated)	·	4%	-8%	-3%	9%
O=C(Oc1ccc2c(c1)C(=O)c1ccccc1CO2)c1ccccc1	-7%	21µM*	1%	14%	?
O=C(CN1C(=O)NC2(CCc3ccccc32)C1=O)c1ccc2c(c1)OCCO2 (configuration not stated)	17%	-5%[2.3 µM]	5%	18%	1%
O=C(CNc1cccc(S(=O)(=O)N2CCCC2)c1)Nc1cccc(C(F)(F)F)c1	·	·	·	·	-2%
Cc1ccccc1Br	2%	·	·	·	·
CN1CCN(C(=O)CCN2C(=O)c3ccccc3C2=O)CC1	·	-2%	-1%	-3%	1%
COc1ccc(NC(=O)c2c[nH]n3c(=O)cc(C4CCN(C(=O)OC(C)(C)C)CC4)nc23)cc1Cl	·	?	2%	-3%	-3%
CC(C)c1ccc(NC(=O)CSc2nc3ncccc3[nH]2)cc1	·	-18%	9%	16%	3%
Cc1ccc(/C(O)=C2/C(=O)C(=O)N(c3ccccn3)C2c2ccc([N+](=O)[O-])cc2)cc1 (configuration not stated)	·	-3%	-6%	-4%	0%
Cc1ccc(-n2nc3ccc(N)cc3n2)c(C)c1	·	7.6µM*	2%	22%	?
SMILES	SMN2 splice enh	FLuc counter	NPC1 promoter act	Rab9 prom act	ELG1 genotox
CC(=O)N1CCN(C(=O)COC(=O)CNC(=O)c2ccc(C)cc2)CC1	·	-5%	-2%	2%	1%
CS(=O)(=O)N1CCN(C(=O)c2cc(-c3cccnc3)nc3ccc(Br)cc23)CC1	-9%	-13%	-2%	1%	-5%
Cc1cccc(C(=O)Nc2cccc(C(=O)N3CCOCC3)c2)c1	6%	?	18%	14%	17%
COc1ccccc1C(OC(=O)c1ccco1)C(=O)NC(C)(C)C (configuration not stated)	·	-1%	-2%	7%	2%
COc1ccc(Nc2nc(NN)nc(Nc3ccc(OC)cc3)n2)cc1	·	11µM*	6%	-5%	-9%
O=C(Cn1c(=O)nc(-c2ccccc2)c2ccccc21)Nc1ccc(Cl)c(C(F)(F)F)c1	·	0%	·	·	·
COc1cc(-c2nc(SCC(=O)Nc3ccc4c(c3)OCO4)c(-c3ccccc3)[nH]2)cc(OC)c1OC	?	8.5µM*	·	·	·
CCOCCCNC(=O)CN1C(=O)c2cccnc2Sc2ccccc21	·	0%	·	·	·
CCc1c(-c2ccccc2)nc2nc(C)c(C)nn12	-17%	?	2%	7%	13%
Cc1ccc(NC(=O)c2cc(C)no2)cc1	·	?	16%	17%	?
Cc1cc(C(=O)CSc2nnc(N)s2)c(C)n1-c1c(C)n(C)n(-c2ccccc2)c1=O	-4%	13%	-4%	-3%	0%
O=[N+]([O-])c1ccc(O)c(N=Cc2sc3ccccc3c2O)c1	-77%	11µM*	15%	-17%	13%
O=C(CN(Cc1cccs1)C(=O)CNS(=O)(=O)c1ccc(Cl)cc1)NCc1ccco1	18%	8%	-2%	5%	1%
Cc1nc2ccc(NC(=O)CCS(=O)(=O)c3ccc(Cl)cc3)cc2s1	-44%	-7%	-1%	1%	1%
O=C(NCCc1csc(-c2cccnc2)n1)c1c(F)cccc1F	·	?	-3%	1%	-10%
CCc1n[nH]c(=S)n1/N=C/c1c(C)nn(-c2ccccc2)c1Cl	4%	-6%	-3%	-7%	11%
CN(C)CCNc1oc(/C=C/c2ccccc2)nc1C#N	9%	-12%	10%	6%	11%
O=C(N/N=C/c1ccc(F)cc1)c1sccc1OCc1ccc(F)cc1	4%	9.5µM*	-18%	-8%	12%
COc1ccc(Oc2cnc3ccccc3n2)cc1	19%	-10%	?	3.5µM*	-3%
CCC(C)(C)c1ccc(Oc2cccc(C(=O)O)c2)cc1	22%[9.22 µM]	?	1.8µM*	?	14%
COc1cc(/C=C2\SC(=S)N(C(C(=O)O)c3ccccc3)C2=O)ccc1O (configuration not stated)	·	19µM*	1%	2%	0%
C=CCn1c(=S)[nH]c2cc(-c3ccccc3)sc2c1=O	·	1.9µM*	25%	19%	9%
CC(=O)c1cccc(NC(=O)Nc2ccc(C(=O)N3CCCC3)cc2)c1	-2%	6.7µM*	26%	13%	-19%
CNS(=O)(=O)c1ccc(NC(=O)Nc2cccc(F)c2)cc1	·	19µM*	12%	?	1%
COc1ccccc1C(=O)Nc1nc(N)n(-c2ccccc2)n1	-10%	12µM*	2%	16%	2%
